Measured values as given in PubChem BioAssay (EPA / NIEHS).
Active and inactive are the calls of the source. How the source made its calls: active means hit-call score of the fitted dose curve at least 0.9, where 1 is the maximum; inactive means score below 0.9.

Key:
Settings in all cases: mRNA level, 48 h; actives raise or lower the signal
[1] = read-out: CYP2E1 (gene 1571); assay: LTEA_HepaRG_CYP2E1: Life Technologies and Expression Analysis (LTEA) Assay for CYP2E1 using HepaRG (AID 2283485)
Summary of the method: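 HepaRG cells in serum-free induction medium exposed 48 h to test chemicals, 8 half-log concentrations up to 100 uM in 0.5% DMSO, duplicate. CYP2E1 mRNA by qRT-PCR, normalized to ACTB, GAPDH, POLR2A; bidirectional fit versus DMSO.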

[2] = read-out: CYP4A11 (gene 1579); assay: LTEA_HepaRG_CYP4A11: Life Technologies and Expression Analysis (LTEA) Assay for CYP4A11 using HepaRG (AID 2283486)
Summary of the method: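 Readout is CYP4A11 transcript level by qRT-PCR, normalized to three housekeeping genes and fitted bidirectionally against 0.5% DMSO. Human HepaRG cells were treated 48 h, in duplicate, with an 8-point half-log series topping at 100 uM.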

[3] = read-out: Cytochrome P450 3A4 (Homo sapiens) (UniProt P08684); assay: LTEA_HepaRG_CYP3A4: Life Technologies and Expression Analysis (LTEA) Assay for CYP3A4 using HepaRG (AID 2283487)
Summary of the method: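 HepaRG, 48 h exposure, 8-pt CRC from 100 uM (half-log), 0.5% DMSO, duplicates; serum-free induction medium. Readout: CYP3A4 mRNA, qRT-PCR, ACTB/GAPDH/POLR2A normalization. Bidirectional fit vs DMSO.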

[4] = read-out: Pro-epidermal growth factor (Homo sapiens) (UniProt P01133); assay: LTEA_HepaRG_EGF: Life Technologies and Expression Analysis (LTEA) Assay for Epidermal growth factor (EGF) using HepaRG (AID 2283489)
Summary of the method: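 EGF transcript measured by Fluidigm TaqMan qRT-PCR with three housekeeping genes for normalization, 48 h after dosing HepaRG cultures in duplicate (top 100 uM, half-log steps, 0.5% DMSO vehicle). Gain or loss relative to DMSO fitted.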

[5] = read-out: Early growth response protein 1 (EGR1) transcription factor, EGR1 (gene 1958); assay: LTEA_HepaRG_EGR1: Life Technologies and Expression Analysis (LTEA) Assay for Early growth response protein 1 (EGR1) transcription factor using HepaRG (AID 2283490)
Summary of the method: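 Differentiated HepaRG cells in serum-free induction medium exposed 48 hours, duplicate, to 8 half-log concentrations up to 100 uM in 0.5% DMSO. EGR1 mRNA measured by TaqMan qRT-PCR, normalized to ACTB, GAPDH, POLR2A; bidirectional fit versus DMSO.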

[6] = read-out: Cytochrome P450 3A7 (Homo sapiens) (UniProt P24462); assay: LTEA_HepaRG_CYP3A7: Life Technologies and Expression Analysis (LTEA) Assay for CYP3A7 using HepaRG (AID 2283492)
Summary of the method: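 CYP3A7 transcript measured by qRT-PCR (ACTB, GAPDH, POLR2A normalization) after 48 h chemical exposure of HepaRG cells in duplicate. Eight half-log concentrations, maximum 100 uM, 0.5% DMSO vehicle; bidirectional curve fitting against DMSO baseline.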

[7] = read-out: CYP3A5 (gene 1577); assay: LTEA_HepaRG_CYP3A5: Life Technologies and Expression Analysis (LTEA) Assay for CYP3A5 using HepaRG (AID 2283493)
Summary of the method: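 Differentiated HepaRG cells in serum-free induction medium were dosed 48 h with test chemicals (8-point half-log series, top 100 uM, 0.5% DMSO, duplicate). CYP3A5 mRNA measured by qRT-PCR, normalized to ACTB, GAPDH, POLR2A; bidirectional fit versus DMSO.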

[8] = read-out: Cytochrome P450 7A1 (Homo sapiens) (UniProt P22680); assay: LTEA_HepaRG_CYP7A1: Life Technologies and Expression Analysis (LTEA) Assay for Cytochrome P450 7A1 (CYP7A1) using HepaRG (AID 2283496)
Summary of the method: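 Gene expression endpoint in human HepaRG liver cells treated for 48 h with test chemicals (up to 100 uM, 0.5% DMSO). Values come from bidirectional concentration-response fitting versus DMSO.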

[9] = read-out: Glutathione S-Transferase (GSTA2), GSTA2 (gene 2939); assay: LTEA_HepaRG_GSTA2: Life Technologies and Expression Analysis (LTEA) Assay for Glutathione S-Transferase (GSTA2) using HepaRG (AID 2283497)
Summary of the method: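 Differentiated human HepaRG cells were exposed in duplicate for 48 h in serum-free induction medium, 8 points from 100 uM top in half-log steps, 0.5% DMSO. GSTA2 mRNA was measured by TaqMan qRT-PCR, normalized to ACTB, GAPDH and POLR2A; bidirectional fit versus DMSO.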

[10] = read-out: Glutamate-cysteine ligase catalytic (GCLC), GCLC (gene 2729); assay: LTEA_HepaRG_GCLC: Life Technologies and Expression Analysis (LTEA) Assay for Glutamate-cysteine ligase catalytic (GCLC) using HepaRG (AID 2283498)
Summary of the method: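 Differentiated HepaRG cells exposed 48 h in serum-free induction medium, eight-point half-log series topping at 100 uM in 0.5% DMSO, duplicates. GCLC mRNA by qRT-PCR normalized to ACTB, GAPDH and POLR2A, fitted bidirectionally versus DMSO.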

[11] = read-out: growth arrest and DNA damage 45 (GADD45G), GADD45G (gene 10912); assay: LTEA_HepaRG_GADD45G: Life Technologies and Expression Analysis (LTEA) Assay for growth arrest and DNA damage 45 (GADD45G) using HepaRG (AID 2283499)
Summary of the method: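 GADD45G transcript level by qRT-PCR (housekeeping-normalized: ACTB, GAPDH, POLR2A) after 48 h chemical treatment of a single HepaRG lot in serum-free induction medium; eight-point half-log series up to 100 uM in 0.5% DMSO, duplicates, up- or down-regulation scored.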

[12] = read-out: Glutamate-cysteine ligase regulatory (GCLM), GCLM (gene 2730); assay: LTEA_HepaRG_GCLM: Life Technologies and Expression Analysis (LTEA) Assay for Glutamate-cysteine ligase regulatory (GCLM) using HepaRG (AID 2283500)
Summary of the method: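 Differentiated human HepaRG cells exposed 48 h in serum-free induction medium to 8-point half-log concentrations (top 100 uM, 0.5% DMSO), in duplicate. GCLM mRNA quantified by qRT-PCR, normalized to ACTB, GAPDH, POLR2A; bidirectional fitting versus DMSO.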

[13] = read-out: Glutathione S-transferase M3 (GSTM3), GSTM3 (gene 2947); assay: LTEA_HepaRG_GSTM3: Life Technologies and Expression Analysis (LTEA) Assay for Glutathione S-transferase M3 (GSTM3) using HepaRG (AID 2283501)
Summary of the method: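 GSTM3 transcript levels came from Fluidigm TaqMan qRT-PCR normalized to three housekeeping genes, fitted in both directions against DMSO. HepaRG cultures received chemicals for 48 h in serum-free induction medium (0.5% DMSO), 8 half-log concentrations up to 100 uM, duplicate.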

[14] = read-out: Heat shock 70 kDa protein 1 (HSPA1A), gene 3303; assay: LTEA_HepaRG_HSPA1A: Life Technologies and Expression Analysis (LTEA) Assay for Heat shock 70 kDa protein 1 (HSPA1A) using HepaRG (AID 2283502)
Summary of the method: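 Differentiated human HepaRG cells in serum-free induction medium were exposed in duplicate for 48 h to eight concentrations (top 100 uM, half-log steps, 0.5% DMSO). HSPA1A mRNA was quantified by qRT-PCR, normalized to ACTB, GAPDH and POLR2A, and fitted bidirectionally against DMSO.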

[15] = read-out: Hypoxia-inducible factor 1-alpha (Homo sapiens) (UniProt Q16665); assay: LTEA_HepaRG_HIF1A: Life Technologies and Expression Analysis (LTEA) Assay for Hypoxia-inducible factor 1 (HIF1A) Trancription factor using HepaRG (AID 2283503)
Summary of the method: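 HepaRG, 48 h exposure, 8-pt half-log series from 100 uM, 0.5% DMSO vehicle, duplicates. Readout: HIF1A transcript by qRT-PCR (Fluidigm array), housekeeping-normalised. Bidirectional curve fit vs DMSO baseline.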

[16] = read-out: 3-Hydroxy-3-Methylglutaryl-CoA Synthase 2 (HMGCS2), HMGCS2 (gene 3158); assay: LTEA_HepaRG_HMGCS2: Life Technologies and Expression Analysis (LTEA) Assay for 3-Hydroxy-3-Methylglutaryl-CoA Synthase 2 (HMGCS2) using HepaRG (AID 2283504)
Summary of the method: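 Readout is HMGCS2 transcript by qRT-PCR, housekeeping-normalised (ACTB/GAPDH/POLR2A) and fitted bidirectionally against 0.5% DMSO. Differentiated HepaRG cells received chemicals 48 h, duplicate wells, eight half-log concentrations topping at 100 uM.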

[17] = read-out: HGF (gene 3082); assay: LTEA_HepaRG_HGF: Life Technologies and Expression Analysis (LTEA) Assay for Hepatocyte Growth Facto (HGF) using HepaRG (AID 2283505)
Summary of the method: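 HGF transcript was quantified by TaqMan qRT-PCR against three housekeeping genes after 48 h treatment of HepaRG cells. Exposure ran in duplicate over eight half-log steps topping at 100 uM in 0.5% DMSO vehicle.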

[18] = read-out: Insulin Like Growth Factor 1 (IGF1), IGF1 (gene 3479); assay: LTEA_HepaRG_IGF1: Life Technologies and Expression Analysis (LTEA) Assay for Insulin Like Growth Factor 1 (IGF1) using HepaRG (AID 2283506)
Summary of the method: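 Differentiated human HepaRG cells were dosed for 48 h in serum-free induction medium with 0.5% DMSO, eight half-log concentrations up to 100 uM, in duplicate. IGF1 mRNA was quantified by qRT-PCR normalized to ACTB, GAPDH, POLR2A; bidirectional fitting versus DMSO.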

[19] = read-out: Intercellular Adhesion Molecule 1 (ICAM1), ICAM1 (gene 3383); assay: LTEA_HepaRG_ICAM1: Life Technologies and Expression Analysis (LTEA) Assay for Intercellular Adhesion Molecule 1 (ICAM1) using HepaRG (AID 2283507)
Summary of the method: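 ICAM1 transcript levels measured by qRT-PCR, normalized to three housekeeping genes (ACTB, GAPDH, POLR2A), after 48 h chemical exposure of HepaRG cells. Duplicate eight-point half-log series from 100 uM in 0.5% DMSO; gain or loss fitted against vehicle.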

[20] = read-out: Insulin-like growth factor-binding protein 1 (IGFBP1), IGFBP1 (gene 3484); assay: LTEA_HepaRG_IGFBP1: Life Technologies and Expression Analysis (LTEA) Assay for Insulin-like growth factor-binding protein 1 (IGFBP1) using HepaRG (AID 2283508)
Summary of the method: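 Read-out is qRT-PCR transcript level normalized to three housekeeping genes, fitted in both directions against 0.5% DMSO. Differentiated HepaRG cells received eight half-log concentrations (top 100 uM) in duplicate for 48 h in serum-free induction medium.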

Measured: AC50

Sequence of Hypoxia-inducible factor 1-alpha (Homo sapiens) (Q16665 whole entry, looked up): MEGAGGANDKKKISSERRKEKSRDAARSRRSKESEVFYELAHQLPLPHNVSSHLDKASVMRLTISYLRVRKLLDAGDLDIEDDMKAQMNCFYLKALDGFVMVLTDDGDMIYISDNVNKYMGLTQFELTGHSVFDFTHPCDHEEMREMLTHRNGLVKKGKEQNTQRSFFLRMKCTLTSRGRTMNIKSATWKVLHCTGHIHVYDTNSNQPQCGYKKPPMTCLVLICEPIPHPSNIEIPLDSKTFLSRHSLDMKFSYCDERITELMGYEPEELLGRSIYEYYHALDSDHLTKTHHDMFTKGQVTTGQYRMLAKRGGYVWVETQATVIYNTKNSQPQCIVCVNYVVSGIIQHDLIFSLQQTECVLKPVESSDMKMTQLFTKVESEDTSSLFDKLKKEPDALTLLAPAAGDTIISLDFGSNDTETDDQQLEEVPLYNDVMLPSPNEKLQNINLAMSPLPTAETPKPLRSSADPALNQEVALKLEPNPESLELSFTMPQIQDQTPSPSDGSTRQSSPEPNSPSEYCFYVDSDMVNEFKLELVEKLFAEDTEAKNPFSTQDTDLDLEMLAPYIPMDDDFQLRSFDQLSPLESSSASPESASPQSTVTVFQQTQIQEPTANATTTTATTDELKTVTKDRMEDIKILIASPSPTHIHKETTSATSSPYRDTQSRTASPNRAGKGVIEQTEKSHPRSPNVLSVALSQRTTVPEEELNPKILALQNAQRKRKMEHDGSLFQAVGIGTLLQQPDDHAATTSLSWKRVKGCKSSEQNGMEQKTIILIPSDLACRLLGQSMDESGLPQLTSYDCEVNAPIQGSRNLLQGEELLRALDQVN
Sequence of Cytochrome P450 3A4 (Homo sapiens) (P08684 whole entry, looked up): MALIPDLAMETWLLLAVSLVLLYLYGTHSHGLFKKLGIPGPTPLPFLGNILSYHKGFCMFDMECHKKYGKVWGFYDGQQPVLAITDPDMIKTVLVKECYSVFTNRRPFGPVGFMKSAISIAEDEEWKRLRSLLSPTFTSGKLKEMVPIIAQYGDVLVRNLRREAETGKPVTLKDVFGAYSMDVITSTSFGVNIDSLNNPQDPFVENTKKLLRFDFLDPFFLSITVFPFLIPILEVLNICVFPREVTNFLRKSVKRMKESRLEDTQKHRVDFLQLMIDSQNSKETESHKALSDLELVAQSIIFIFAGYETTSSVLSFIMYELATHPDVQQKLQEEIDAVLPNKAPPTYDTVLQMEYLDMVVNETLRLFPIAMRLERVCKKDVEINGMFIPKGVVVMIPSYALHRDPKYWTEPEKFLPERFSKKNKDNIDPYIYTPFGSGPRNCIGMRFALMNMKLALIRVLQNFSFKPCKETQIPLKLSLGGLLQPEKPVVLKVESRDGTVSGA
Sequence of Cytochrome P450 3A7 (Homo sapiens) (P24462 whole entry, looked up): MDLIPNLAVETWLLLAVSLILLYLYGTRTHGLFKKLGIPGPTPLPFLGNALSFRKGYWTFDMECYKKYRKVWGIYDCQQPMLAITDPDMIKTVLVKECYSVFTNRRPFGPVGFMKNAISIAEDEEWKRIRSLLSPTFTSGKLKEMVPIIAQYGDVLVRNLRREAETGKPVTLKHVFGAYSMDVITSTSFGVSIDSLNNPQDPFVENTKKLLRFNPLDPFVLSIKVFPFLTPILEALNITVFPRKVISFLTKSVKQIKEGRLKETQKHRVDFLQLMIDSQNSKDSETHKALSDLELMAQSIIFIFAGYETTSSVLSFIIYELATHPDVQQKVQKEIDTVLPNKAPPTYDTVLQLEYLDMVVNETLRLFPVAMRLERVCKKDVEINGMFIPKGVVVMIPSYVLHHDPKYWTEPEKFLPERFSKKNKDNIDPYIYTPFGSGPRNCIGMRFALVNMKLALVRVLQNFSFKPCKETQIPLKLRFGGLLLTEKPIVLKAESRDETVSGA

Cc1ccccc1N
inactive: [1] | [2] | [3] | [4] | [5] | [6] | [7] | [8] | [9] | [10] | [11] | [12] | [13] | [14] | [15] | [16] | [17] | [18] | [19] | [20]

CN(C)N=O
inactive: [1] | [2] | [3] | [4] | [5] | [6] | [7] | [8] | [9] | [10] | [11] | [12] | [13] | [14] | [15] | [16] | [17] | [18] | [19] | [20]

Cn1sc(Cl)cc1=O
inactive: [1] | [2] | [3] | [4] | [5] | [6] | [7] | [8] | [9] | [10] | [11] | [12] | [13] | [14] | [15] | [16] | [17] | [18] | [19] | [20]

O=[N+]([O-])c1ccc(O)c([N+](=O)[O-])c1
active: [1] 20.5 µM | [2] 31.5 µM | [3] 22.2 µM | [4] 12.9 µM | [5] 12.5 µM | [6] 16.4 µM | [7] 10.6 µM | [8] 25.6 µM | [9] 17 µM | [11] 90.6 µM | [12] 12.2 µM | [13] 12.7 µM | [15] 44.8 µM | [16] 22.9 µM | [18] 27.9 µM | [20] 13.3 µM
inactive: [14] | [17] | [19]

CCOP(=S)(OCC)Oc1nc(Cl)c(Cl)cc1Cl
inactive: [2] | [4] | [5] | [6] | [7] | [9] | [10] | [11] | [12] | [13] | [14] | [15] | [16] | [17] | [18] | [19] | [20]
active: [1] 50 µM | [3] 37.2 µM | [8] 50 µM
